Active and inactive are the calls of the source. Rule for the calls: active = hit-call score of the fitted dose curve at least 0.9, where 1 is the maximum; inactive = score below 0.9.

The nature of this experiment: ATG_DR4_LXR_CIS: Attagene CIS-FACTORIAL HepG2 Assay for human Liver X Receptor (LXR), DR4 submotif (AID 2282929). To be noted: HepG2 Attagene DR4 cis-reporter, mRNA transcription; actives raise or lower the signal. As to the method:
ATG_CIS is a cell-based, multiplexed-readout assay that uses HepG2, a human liver cell line, with measurements taken at 24 hours after chemical dosing in a 24-well plate.ATG_DR4_LXR_CIS is one of 52 assay component(s) measured or calculated from the ATG_CIS assay. It is designed to make measurements of mRNA induction, a form of inducible reporter, as detected with fluorescence intensity signals by Reverse transcription polymerase chain reaction (RT-PCR) and Capillary electrophoresis technology.Data from the assay component ATG_DR4_LXR_CIS was analyzed into 1 assay endpoint. This assay endpoint, ATG_DR4_LXR_CIS, was analyzed with bidirectional fitting relative to DMSO as the negative control and baseline of activity. Using a type of inducible reporter, measures of mRNA for gain or loss-of-signal activity can be used to understand the reporter gene at the transcription factor-level as they relate to the gene NR1H2 and NR1H3. Furthermore, this assay endpoint can be referred to as a primary readout, because this assay has produced multiple assay endpoints where this one serves a reporter gene function. To generalize the intended target to other relatable targets, this assay endpoint is annotated to the nuclear receptor intended target family, where the subfamily is non-steroidal.
Human liver HepG2 cells are transiently transfected with multiple reporter transcription units (MRTUs) in 6-well plates using FuGene 6 reagent (Roche; 3 ml FuGene/1 mg DNA). The MRTU constructs are regulated by a cis-regulating element (promoter). […] A major difference between the CIS and TRANS system is that in CIS activities of endogenous TFs are measured, whereas the TRANS assay evaluates changes in activities of exogenous, chimeric NR-Gal4 proteins. […] At the end of 24 hour incubation, total RNA was isolated using TriZol reagent (Invitrogen). The isolated RNA is then reverse-transcribed using oligo(dT) primer and Mo-MLV reverse transcriptase (Invitrogen) with DNAse I (Ambion) treatment for 30 min. The one-tenth of the produced cDNA was amplified by PCR using Taq DNA polymerase (Invitrogen) and two reporter sequence-specific primers. The PCR products were fluorescently labeled by primer extension with 6-arboxyfluorescein (6-FAM) 5'-labeled reporter sequence-specific primer (2 min at 95 C, 20 s at 68 C and 10 min at 72 C) and these products were digested with 5U of HpaI (New England Biolabs) for 2h at 37 C. The fragments were purified using Qiaquick PCR columns (Qiagen), analyzed on an ABI 3130xL genetic analyzer (Applied Biosystems) with peak positions identified by using a set of X-rhodamine (ROX)-labeled MapMarker1000 molecular weight standards (BioVentures). The raw capillary electrophoresis data was processed using Attagraph software (Attagene).
On to `CC(C)[C@@H]1CC[C@@H](C)CC1=O`, for which the outcome was inactive.

In the case of `O=C(O)c1cccc(C(F)(F)F)c1`, the call was inactive.

For `CCC(C(=O)NC(N)=O)c1ccccc1` (stereo not given), the compound was classed as inactive.

As to `CCCCCCCCCCC(CO)CCCCCCCC` (stereo not given), the compound was called inactive.

As for `CC(=O)C(=O)O`, the compound was called inactive.

On to `O=S(=O)(O)NC1CCCCC1`, for which the result was inactive.

On to `Cc1cccc(Nc2ccccc2C(=O)O)c1C`, for which the call was inactive.

Take `O=Cc1ccc(Cl)c([N+](=O)[O-])c1`: the AC50 is 48.4 µM (active).

Take `CCCCOCCOCCSC#N`: the compound was classed as inactive.

Regarding `COC(=O)OC`, the result was inactive.

In the case of `Nc1cccc(S(=O)(=O)c2cccc(N)c2)c1`, the compound was called inactive.

For `CCCC(=O)c1cc(O)c(O)cc1O`, the call was inactive.

Consider `CCn1c2ccccc2c2cc(N)ccc21`, for which the call was inactive.

For the compound `CCCCCOC(=O)CCC`, the call was inactive.

As for `C/C=C(\C)C(=O)OCc1ccccc1`, the call was inactive.

`CC(C)C(C)(C)C(C)(C)C(C)(C)S`: the result was inactive.

Turning to `CC1(C)OC[C@@H]2O[C@@]3(C(=O)O)OC(C)(C)O[C@H]3[C@@H]2O1`, the compound was called inactive.

Take `CC(=O)OCCC(C)CC(C)(C)C` (stereo not given): the outcome was inactive.

For `CC(C)C[C@H]1C(=O)N2CCC[C@H]2[C@]2(O)O[C@](NC(=O)[C@@H]3C=C4c5cccc6[nH]c(Br)c(c56)C[C@H]4N(C)C3)(C(C)C)C(=O)N12`, the AC50 was 7.76 µM (active).

`O=c1oc(=O)c2cc3c(=O)oc(=O)c3cc12`: the compound was classed as inactive.

For `O=C1OC2(c3cc(Br)c(O)c(Br)c3Oc3c2cc(Br)c(O)c3Br)c2c(Cl)c(Cl)c(Cl)c(Cl)c21`, the call was inactive.

Take `O=S(=O)(O)c1cccc2c(S(=O)(=O)O)cccc12`: the compound was called inactive.

Take `CC(C)(C)C(=O)c1ccccc1`: the result was inactive.

With `CC(=O)C(C)=O`, the call was inactive.

For the compound `c1ccc2c(c1)c1cccc3ccc4cccc2c4c31`, the result was inactive.

As to `CC(C)(C)c1n[nH]c(=S)n(N)c1=O`, the compound was classed as inactive.

For `O=C1O[C@@H]2[C@@H](O)[C@H](O)O[C@@H]2[C@H]1O`, the compound was called inactive.

On to `Cc1ccc2ccccc2n1`, for which the call was inactive.

`CC1(C)C(=O)N(Br)C(=O)N1Cl`: the compound was called inactive.

In the case of `CC(=O)[O][Al][O]C(C)=O`, the call was inactive.

Turning to `CCc1c(C)cc(N)c(CC)c1N`, the outcome was inactive.

With `O=C1NC(=O)c2ccccc21`, the compound was called inactive.

For the compound `CC(C)(CO)[N+](=O)[O-]`, the result was inactive.

Turning to `CCCCCCCCCCCCOCCO`, the half-maximal activity concentration (AC50) was 51.7 µM (active).

As to `O=C(O)c1snc(Cl)c1Cl`, the AC50 was 100 µM (active).

On to `COc1cccc(OC)c1`, for which the compound was called inactive.

With `O=c1cc(-c2ccccc2)oc2cc(O)cc(O)c12`, the half-maximal activity concentration (AC50) was 7.76 µM (active).

Consider `C=C(C)[C@@H]1CCC2=CC(=O)C[C@@H](C)[C@]2(C)C1`, for which the AC50 was 177 µM (active).

On to `CCCCNC(=O)NS(=O)(=O)c1ccc(N)cc1`, for which the result was inactive.

Regarding `COC(=O)C1=C(C)NC(C)=C(C(=O)OCCN(C)Cc2ccccc2)C1c1cccc([N+](=O)[O-])c1` (stereo not given), the concentration at half-maximal activity (AC50) is 8.22 µM (active).

The values are drawn from PubChem BioAssay (EPA / NIEHS).
